Data as given in PubChem BioAssay (Tox21).
Inconclusive results are not listed. Active and inactive are the calls of the source. Calls come from the whole dose curve; as a rule, active = well fitted activation curve with a large enough effect in the signal ratio in the repeat runs (not every such curve was filed as active); inconclusive = weak or mixed curves, or effect the other way; inactive = flat fitted curve, though single readings scatter; the % refers to the signal ratio.

Molecular target: Estrogen receptor beta (Homo sapiens) (UniProt Q92731)
Assay: qHTS assay to identify small molecule agonists of the estrogen receptor beta (ER-beta) signaling pathway (AID 1259377)
Conditions: ER-beta-UAS-bla HEK293T, beta-lactamase FRET ratio, 16 h; series mostly up to 92.4 µM
Description: U.S. Tox21 Program National Center for Advancing Translational Sciences [NCATS] NIH Chemical Genomics Center [NCGC] U.S. Environmental Protection Agency [EPA] National Institutes of Environmental Health Sciences [NIEHS] National Toxicology Program [NTP] U.S. Food and Drug Administration [FDA] Tox21 Assay Overview: Estrogen receptor (ER), a nuclear hormone receptor, plays an important role in development, metabolic homeostasis and reproduction. Two subtypes of ER, ER-alpha and ER-beta, have similar expression patterns with some uniqueness in both types. Endocrine disrupting chemicals (EDCs) and their interactions with steroid hormone receptors like ER causes disruption of normal endocrine function. To identify the compounds that activate ER signaling, an ER beta-UAS-bla GripTite cell line (Life technologies, Madison, WI, USA) containing a beta-lactamase reporter gene under the control of an Upstream Activator Sequence (UAS) was used to screen Tox21 10K compound library.
Tox21 Assay Protocol Summary: ER-beta-UAS-bla HEK293T cells were dispensed at 2,000 cells/5 uL of assay medium containing 2% charcoal stripped FBS per well into black wall/clear-bottom 1536-well plates using a Multidrop Combi (ThermoFisher Scientific, Waltham, MA) dispenser. After the assay plates were incubated at a 37C and 5% CO2 for 6 hr, 23 nL of compounds dissolved in DMSO, positive controls or DMSO only was transferred to the assay plate by a Pintool station (Kalypsys, San Diego, CA). The plates were incubated at 37C and 5% CO2 for 16 hr. Then 1 uL of LiveBLAzerTM B/G FRET substrate was added using a BioRAPTR FRD (Flying Reagent Dispenser, Aurora Discovery, San Diego, CA). After the plates were incubated at room temperature for 2 hours, fluorescence intensity was measured by an Envision plate reader (PerkinElmer, Shelton, CT).

Sequence of Estrogen receptor beta (Homo sapiens) (Q92731 whole entry, looked up): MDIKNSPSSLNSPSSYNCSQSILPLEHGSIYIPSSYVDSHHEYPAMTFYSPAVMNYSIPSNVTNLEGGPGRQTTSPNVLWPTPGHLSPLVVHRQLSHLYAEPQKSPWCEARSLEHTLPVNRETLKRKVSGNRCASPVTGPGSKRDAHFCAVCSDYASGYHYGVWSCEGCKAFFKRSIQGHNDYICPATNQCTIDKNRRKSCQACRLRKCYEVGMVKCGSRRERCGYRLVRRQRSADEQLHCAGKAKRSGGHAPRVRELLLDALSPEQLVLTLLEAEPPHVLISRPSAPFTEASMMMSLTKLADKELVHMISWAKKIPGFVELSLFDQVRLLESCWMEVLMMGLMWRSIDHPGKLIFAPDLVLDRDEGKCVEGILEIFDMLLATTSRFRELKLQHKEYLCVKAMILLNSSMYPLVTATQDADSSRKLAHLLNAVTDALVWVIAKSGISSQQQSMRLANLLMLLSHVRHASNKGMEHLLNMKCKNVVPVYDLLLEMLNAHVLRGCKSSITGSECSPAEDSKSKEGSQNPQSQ

SMILES | outcome
Cc1noc(NS(=O)(=O)c2ccc(N)cc2)c1C | inactive
NC(=O)c1ccccc1O | inactive
O=C(O)c1cc(N=Nc2ccc(S(=O)(=O)Nc3ccccn3)cc2)ccc1O | inactive
C/C=C/c1ccc(OC)cc1 | inactive
CC(C)[C@@H]1CC[C@@H](C)C[C@H]1O | inactive
CCCC(O)C(CC)CO (stereo not given) | inactive
Cc1ccc(C)c(OCCCC(C)(C)C(=O)O)c1 | inactive
CC(C)(Oc1ccc(C2CC2(Cl)Cl)cc1)C(=O)O (stereo not given) | inactive
Cc1ccc(S(=O)(=O)NC(=O)NN2CCCCCC2)cc1 | inactive
Cn1cc[nH]c1=S | inactive
O=c1ccc2ccccc2o1 | inactive
Cc1ccccc1C(OCCN(C)C)c1ccccc1 (stereo not given) | inactive
NC(N)=O | inactive
NC(=O)c1cnccn1 | inactive
OC(Cn1cncn1)(Cn1cncn1)c1ccc(F)cc1F | inactive
Cc1ccc(O)cc1 | inactive
O=C(c1ccccc1)C(O)c1ccccc1 (stereo not given) | inactive
CC(=O)Nc1nnc(S(N)(=O)=O)s1 | inactive
COc1c2occc2cc2ccc(=O)oc12 | inactive
CC(O)CN(CCN(CC(C)O)CC(C)O)CC(C)O (stereo not given) | inactive

SMILES | outcome
CC(=O)NS(=O)(=O)c1ccc(N)cc1 | inactive
O=C1CN(/N=C/c2ccc([N+](=O)[O-])o2)C(=O)N1 | inactive
CNC[C@H](O)c1cccc(O)c1 | inactive
COc1ccc2[nH]cc(CCNC(C)=O)c2c1 | inactive
O=c1cc[nH]c(=S)[nH]1 | inactive
C1N2CN3CN1CN(C2)C3 | inactive
CCCCC1C(=O)N(c2ccccc2)N(c2ccccc2)C1=O | inactive
Nc1ccc(C(=O)O)cc1 | inactive
CCC1(c2ccccc2)C(=O)NCNC1=O | inactive
Nc1ccc(O)c(C(=O)O)c1 | inactive
CCCCOC(=O)CC(CC(=O)OCCCC)(OC(C)=O)C(=O)OCCCC | inactive
NC(N)=NC(=O)c1nc(Cl)c(N)nc1N | inactive
O=C(O)c1cccc([N+](=O)[O-])c1 | inactive
C[C@]12C=CC(=O)C=C1CC[C@@H]1[C@@H]2[C@@H](O)C[C@@]2(C)[C@H]1CC[C@]2(O)C(=O)CO | inactive
CCCN(CCC)S(=O)(=O)c1ccc(C(=O)O)cc1 | inactive
Cc1cc(=O)n(-c2ccccc2)n1C | inactive
CCCNC(=O)NS(=O)(=O)c1ccc(Cl)cc1 | inactive
O=C(O)CCCCCCCC(=O)O | inactive
CC1(C)[C@@H]2CC[C@@]1(C)C(=O)C2 | inactive
O=C(O)c1cccnc1 | inactive
